This is part of a sample that, as a whole, favours compounds with a hit. Of some 79,000 tested, about 15% had one in any assay. Activity calls are given as the source filed them. No stated cut-off is given here; in the data, active means growth inhibition above about 70%; inactive means the rest.
How the values were obtained:
[1] = NCI Yeast Anticancer Drug Screen. Data for the rad52 strain (AID 147);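 further: 0% = growth of vehicle-treated control cultures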; details: S. cerevisiae rad52 mutant growth inhibition, stronger effect = higher value
Outline: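 Growth of repair-deficient yeast cells was compared between compound-treated and vehicle-treated cultures to give percent inhibition.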

[2] = NCI Yeast Anticancer Drug Screen. Data for the wt1 strain (AID 149);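 further: 0% = growth of vehicle-treated wt1 cultures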; details: S. cerevisiae wt1 strain (SPY 50644) growth inhibition, stronger effect = higher value
Outline: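 Using yeast strain wt1, compound-induced growth inhibition was determined against vehicle-treated cultures.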

[3] = NCI Yeast Anticancer Drug Screen. Data for the rad50EPP+ strain (AID 151);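 further: 0% = growth of vehicle-treated control cultures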; details: S. cerevisiae rad50 mutant strain, stronger effect = higher value
Outline: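 Measured: growth inhibition of rad50EPP+ yeast. Reference: vehicle-treated controls. Screen uses strains with defined genetic alterations in DNA damage repair or cell cycle control.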

[4] = NCI Yeast Anticancer Drug Screen. Data for the mgt1 strain (AID 153); details: S. cerevisiae mgt1 mutant growth inhibition, stronger effect = higher value
Outline: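 Compounds were applied to mgt1 mutant yeast, and growth was then compared against vehicle-treated control cultures to give percent inhibition.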

[5] = NCI Yeast Anticancer Drug Screen. Data for the rad50 strain (AID 155);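 further: 0% = growth of vehicle-only cultures of the same strain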; details: S. cerevisiae rad50 strain growth inhibition, stronger effect = higher value
Outline: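 Relative growth inhibition (compound vs vehicle) was measured in yeast with a defined repair-gene alteration.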

[6] = NCI Yeast Anticancer Drug Screen. Data for the mec2-1 strain (AID 157); details: S. cerevisiae mec2-1 strain, stronger effect = higher value
Outline: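 Compounds were applied to mec2-1 yeast cells. Their growth was then compared with that of vehicle-treated cultures to give growth inhibition.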

[7] = NCI Yeast Anticancer Drug Screen. Data for the rad14 strain (AID 159);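 further: 0% = growth of vehicle-treated control cultures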; details: S. cerevisiae rad14 strain growth inhibition, stronger effect = higher value
Outline: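 Screen for anticancer potential: a yeast strain altered in DNA damage repair is grown with compound, and reduced growth is quantified against vehicle controls.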

[8] = NCI Yeast Anticancer Drug Screen. Data for the sgs1 mgt1 strain (AID 161);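 further: 0% = growth of cultures given vehicle only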; details: S. cerevisiae sgs1 mgt1 strain, stronger effect = higher value
Outline: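 Yeast cells carrying a defined DNA-repair defect were exposed to test compounds. Growth inhibition was measured relative to vehicle-treated controls.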

[9] = NCI Yeast Anticancer Drug Screen. Data for the CLN2oe strain (AID 163);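 further: 0% = growth of vehicle-only control cultures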; details: S. cerevisiae CLN2oe strain, stronger effect = higher value
Outline: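 Cells of an engineered yeast line with disturbed cell-cycle regulation are treated with compound. Inhibition of growth is then calculated relative to the vehicle-treated reference.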

[10] = NCI Yeast Anticancer Drug Screen. Data for the cln2 rad14 strain (AID 165);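 further: 0% = growth equal to vehicle treated cultures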; details: S. cerevisiae cln2 rad14 strain, stronger effect = higher value
Outline: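 Strain: cln2 rad14 yeast, altered in cell cycle control and DNA damage repair. Read-out: growth inhibition vs vehicle.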

[11] = NCI Yeast Anticancer Drug Screen. Data for the bub3 strain (AID 167); details: S. cerevisiae bub3 mutant strain, stronger effect = higher value
Outline: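 Screening used yeast with an engineered genetic alteration affecting cell cycle control. Compound-exposed cultures were compared with vehicle cultures, and reduced growth was taken as inhibition.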

[12] = NCI Yeast Anticancer Drug Screen. Data for the wt2 strain (AID 169);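 further: 0% = growth of vehicle-treated yeast cultures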; details: S. cerevisiae wt2 strain growth inhibition, stronger effect = higher value
Outline: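 Growth of compound-treated yeast is measured and expressed as inhibition relative to vehicle-only controls.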

[13] = NCI Yeast Anticancer Drug Screen. Data for the mlh1 strain (AID 171);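 further: 0% = growth of vehicle-treated control cultures of the same strain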; details: S. cerevisiae mlh1 strain growth inhibition, stronger effect = higher value
Outline: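 Test agents were incubated with yeast bearing a defined DNA damage repair or cell cycle control alteration; values are growth inhibition normalised to vehicle-treated cultures.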

[14] = NCI Yeast Anticancer Drug Screen. Data for the sgs1 strain (AID 173);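 further: 0% = growth of vehicle-only control cultures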; details: S. cerevisiae sgs1 mutant, stronger effect = higher value
Outline: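 Strain with an altered DNA repair or cell cycle pathway exposed to compound. Growth then measured. Value = inhibition versus vehicle control.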

[15] = NCI Yeast Anticancer Drug Screen. Data for the mlh1 rad18 strain (AID 175); details: S. cerevisiae mlh1 rad18 strain growth inhibition, stronger effect = higher value
Outline: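 A repair-deficient yeast strain is exposed to test compound, and growth is scored relative to vehicle-treated controls.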

[16] = NCI Yeast Anticancer Drug Screen. Data for the rad18 strain (AID 177); details: S. cerevisiae rad18 mutant growth inhibition, stronger effect = higher value
Outline: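 DNA-repair-defective yeast; compound treatment; growth inhibition scored against vehicle.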

[17] = at 5.0 µM (retest, dose inferred, filed as 0.5)
[18] = at 50.0 µM (retest, dose inferred, filed as 5.0)

Measured: growth inhibition

CC1=CCC(C(C)(C)c2ccc(O)cc2)CC1 (stereo not given)
inactive: [1]; at 1.2 µM 4% | [1]; at 3.7 µM -12% | [1]; at 11.0 µM -11% | [2]; at 1.2 µM -16% | [2]; at 3.7 µM -18% | [2]; at 11.0 µM -39% | [3]; at 1.2 µM -10% | [3]; at 3.7 µM -4% | [3]; at 11.0 µM -25% | [3]; at 33.0 µM 27% | [4]; at 1.2 µM 35% | [4]; at 3.7 µM 10% | [4]; at 11.0 µM -23% | [5]; at 1.2 µM -6% | [5]; at 3.7 µM -8% | [5]; [17] 35% | [5]; at 11.0 µM -26% | [5]; [18] 65% | [6]; at 1.2 µM -20% | [6]; at 3.7 µM -19% | [6]; [17] 52% | [6]; at 11.0 µM -40% | [7]; at 1.2 µM -8% | [7]; at 3.7 µM -18% | [7]; at 11.0 µM -39% | [8]; [17] 7% | [9]; at 1.2 µM 15% | [9]; at 3.7 µM 19% | [9]; at 11.0 µM -17% | [10]; [17] 37% | [11]; at 1.2 µM 7% | [11]; at 3.7 µM 4% | [11]; [17] 39% | [11]; at 11.0 µM -4% | [12]; at 1.2 µM -41% | [12]; at 3.7 µM -24% | [12]; at 11.0 µM -44% | [13]; at 1.2 µM 10% | [13]; at 3.7 µM 9% | [13]; at 11.0 µM -10% | [14]; at 1.2 µM 2% | [14]; at 3.7 µM -17% | [14]; at 11.0 µM -28% | [15]; [17] 32% | [15]; [18] 63% | [16]; at 1.2 µM -6% | [16]; at 3.7 µM -7% | [16]; at 11.0 µM -5%
active: [1]; at 33.0 µM 96% | [1]; at 100.0 µM 97% | [2]; at 33.0 µM 97% | [2]; at 100.0 µM 98% | [3]; at 100.0 µM 78% | [4]; at 33.0 µM 97% | [4]; at 100.0 µM 97% | [5]; at 33.0 µM 96% | [5]; at 50.0 µM 91.8% | [5]; at 100.0 µM 97% | [6]; at 33.0 µM 93% | [6]; [18] 73% | [6]; at 50.0 µM 93.5% | [6]; at 100.0 µM 98% | [7]; at 33.0 µM 97% | [7]; at 100.0 µM 98% | [8]; [18] 97% | [9]; at 33.0 µM 97% | [9]; at 100.0 µM 97% | [10]; [18] 98% | [11]; at 33.0 µM 96% | [11]; [18] 97% | [11]; at 100.0 µM 97% | [12]; at 33.0 µM 93% | [12]; at 100.0 µM 97% | [13]; at 33.0 µM 96% | [13]; at 100.0 µM 98% | [14]; at 33.0 µM 96% | [14]; at 100.0 µM 97% | [15]; at 50.0 µM 91.8% | [16]; at 33.0 µM 96% | [16]; at 100.0 µM 97%
